PubChem BioAssay AID1159580 (chemical genetic matrix, 2015)
The whole screen tested about 5,500 compounds, of which about 2,000 (36%) were called active. About 18% were inconclusive and are not listed. No stated cut-off is given here; in the data, active means normalized growth mostly below about 0.91 (no sharp cut-off); inconclusive means no clear call, values can overlap the other calls; inactive means mostly above about 0.92. The list shows a part of the results.

Experiment: chemical genetic growth profiling, strain panel (AID 1159580);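 further: tested at 20 µM; growth read once vehicle control cultures reached saturation at 30 °C; 1 = growth at the plate median or of vehicle wells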
Settings: S. cerevisiae deletion strains, growth OD
[1] = locus YDL101C, strain DUN1, stronger effect = lower value
[2] = locus YHR030C, strain SLT2, stronger effect = lower value
[3] = locus YHR079C, strain IRE1, stronger effect = lower value
[4] = locus YJL095W, strain BCK1, stronger effect = lower value
[5] = locus YJR066W, strain TOR1, stronger effect = lower value
[6] = locus YLR113W, strain HOG1, stronger effect = lower value
[7] = locus YNL183C, strain NPR1, stronger effect = lower value
[8] = locus YOR231W, strain MKK1, stronger effect = lower value
[9] = locus YPL256C, strain CLN2, stronger effect = lower value

Measured: normalized growth

Cc1nn(C)c(C(=O)Sc2ccc(OC(F)(F)F)cc2)c1[N+](=O)[O-]
inactive: locus YAR019C, strain CDC15, stronger effect = lower value 0.977 | locus YBL105C, strain PKC1, stronger effect = lower value 0.974 | locus YBR135W, strain CKS1, stronger effect = lower value 0.969 | locus YBR136W, strain MEC1, stronger effect = lower value 0.984 | locus YBR160W, strain CDC28, stronger effect = lower value 0.977 | locus YDL017W, strain CDC7, stronger effect = lower value 0.977 | locus YDL028C, strain MPS1, stronger effect = lower value 0.985 | [1] 0.978 | locus YDL108W, strain KIN28, stronger effect = lower value 0.98 | locus YDL132W, strain cdc53, stronger effect = lower value 0.952 | locus YDL214C, strain PRR2, stronger effect = lower value 0.946 | locus YDR052C, strain DBF4, stronger effect = lower value 0.983 | locus YDR054C, strain cdc34, stronger effect = lower value 0.952 | locus YDR226W, strain ADK1, stronger effect = lower value 0.982 | locus YDR477W, strain SNF1, stronger effect = lower value 0.993 | locus YER123W, strain YCK3, stronger effect = lower value 0.895 | locus YER133W, strain GLC7, stronger effect = lower value 1 | locus YFL009W, strain cdc4, stronger effect = lower value 0.965 | locus YFL029C, strain CAK1, stronger effect = lower value 0.978 | locus YFR003C, strain YPI1, stronger effect = lower value 0.978 | locus YFR019W, strain FAB1, stronger effect = lower value 0.972 | locus YFR028C, strain CDC14, stronger effect = lower value 0.987 | locus YGR040W, strain KSS1, stronger effect = lower value 1.03 | locus YGR052W, strain FMP48, stronger effect = lower value 0.988 | locus YGR092W, strain DBF2, stronger effect = lower value 0.939 | [3] 0.977 | locus YHR082C, strain KSP1, stronger effect = lower value 0.947 | locus YHR205W, strain SCH9, stronger effect = lower value 0.611 | locus YIL147C, strain SLN1, stronger effect = lower value 0.985 | [4] 0.947 | locus YJL128C, strain PBS2, stronger effect = lower value 0.87 | locus YJL157C, strain FAR1, stronger effect = lower value 0.978 | locus YJR016C, strain ILV3, stronger effect = lower value 0.977 | locus YJR066W, strain TOR1 (second series), stronger effect = lower value 1.02 | [5] 0.936 | locus YKL048C, strain ELM1, stronger effect = lower value 0.989 | locus YKL067W, strain YNK1, stronger effect = lower value 0.96 | locus YKL101W, strain HSL1, stronger effect = lower value 0.985 | locus YKL193C, strain SDS22, stronger effect = lower value 0.975 | locus YKL203C, strain TOR2, stronger effect = lower value 1.13 | locus YLR133W, strain CKI1, stronger effect = lower value 0.949 | locus YLR403W, strain SFP1, stronger effect = lower value 0.99 | locus YML070W, strain DAK1, stronger effect = lower value 0.959 | locus YMR001C, strain CDC5, stronger effect = lower value 0.979 | locus YMR205C, strain PFK2 (second series), stronger effect = lower value 0.965 | locus YMR277W, strain FCP1, stronger effect = lower value 0.968 | locus YNL006W, strain LST8, stronger effect = lower value 0.974 | locus YNL020C, strain ARK1, stronger effect = lower value 0.95 | locus YNL161W, strain CBK1, stronger effect = lower value 0.98 | [7] 1.04 | locus YNL207W, strain RIO2, stronger effect = lower value 0.989 | locus YNL222W, strain SSU72, stronger effect = lower value 0.976 | locus YNL307C, strain MCK1 (second series), stronger effect = lower value 0.918 | locus YOL078W, strain AVO1, stronger effect = lower value 0.972 | locus YOL136C, strain PFK27, stronger effect = lower value 0.935 | locus YOR061W, strain CKA2, stronger effect = lower value 0.95 | locus YOR119C, strain RIO1, stronger effect = lower value 1.11 | [8] 0.884 | locus YOR329C, strain SCD5, stronger effect = lower value 0.982 | locus YPL031C, strain PHO85, stronger effect = lower value 1.01 | locus YPL153C, strain RAD53, stronger effect = lower value 1.03 | locus YPL204W, strain HRR25, stronger effect = lower value 1.06 | locus YPL209C, strain IPL1, stronger effect = lower value 0.981 | [9] 0.952 | locus YPR025C, strain CCL1, stronger effect = lower value 0.981 | locus YPR106W, strain ISR1, stronger effect = lower value 0.959 | locus YPR111W, strain DBF20, stronger effect = lower value 0.932 | strain NNK1, stronger effect = lower value 0.955 | strain TSCII, stronger effect = lower value 0.982
active: [2] 1.25 [resistant] | [6] 0.834

Cc1nn(C)c(C)c1[N+](=O)[O-]
inactive: locus YAL013W, strain DEP1, stronger effect = lower value 0.996 | locus YBR229C, strain ROT2, stronger effect = lower value 1.03 | [1] 0.992 | locus YDL134C, strain PPH21, stronger effect = lower value 1 | locus YDR150W, strain NUM1, stronger effect = lower value 0.939 | locus YEL061C, strain CIN8, stronger effect = lower value 1 | locus YGR078C, strain PAC10, stronger effect = lower value 0.999 | locus YGR229C, strain SMI1, stronger effect = lower value 1.01 | [2] 1.01 | locus YHR087W, strain rtc3, stronger effect = lower value 1.02 | locus YJR043C, strain POL32, stronger effect = lower value 0.997 | locus YJR075W, strain HOC1, stronger effect = lower value 0.988 | locus YKL190W, strain CNB1, stronger effect = lower value 1 | locus YLR039C, strain RIC1, stronger effect = lower value 0.998 | locus YLR058C, strain SHM2 (second series), stronger effect = lower value 1.01 | locus YLR085C, strain ARP6, stronger effect = lower value 1.02 | locus YLR262C, strain YPT6, stronger effect = lower value 0.993 | locus YML094W, strain GIM5, stronger effect = lower value 0.994 | locus YMR219W, strain ESC1, stronger effect = lower value 1.02 | locus YMR307W, strain GAS1, stronger effect = lower value 0.994 | locus YNL128W, strain TEP1, stronger effect = lower value 1.01 | locus YNL153C, strain GIM3, stronger effect = lower value 1 | locus YNL298W, strain CLA4 (second series), stronger effect = lower value 1.01 | locus YNL322C, strain KRE1, stronger effect = lower value 0.996 | locus YNR030W, strain Alg12, stronger effect = lower value 1.02 | locus YOL006C, strain TOP1, stronger effect = lower value 1.05 | locus YPL055C, strain LGE1, stronger effect = lower value 0.867 | locus YPL241C, strain CIN2, stronger effect = lower value 1 | locus YPR135W, strain CTF4, stronger effect = lower value 1.03

OC[C@@H](O)[C@@H](O)[C@H](O)[C@@H](O)CO
inactive: [2] 0.986 | [3] 0.96 | [4] 0.992 | [5] 0.946 | [6] 0.989 | [7] 0.947 | [8] 0.989 | [9] 1.01

CCCc1cc(C(N)=S)ccn1
inactive: locus YAL021C, strain ccr4, stronger effect = lower value 0.966 | locus YAL026C, strain drs2, stronger effect = lower value 0.982 | locus YAL030W, strain snc1, stronger effect = lower value 0.985 | locus YBL061C, strain skt5, stronger effect = lower value 0.975 | locus YBR009C, strain hhf1, stronger effect = lower value 0.939 | locus YBR023C, strain chs3, stronger effect = lower value 0.963 | locus YBR171W, strain sec66, stronger effect = lower value 0.955 | locus YBR231C, strain swc5, stronger effect = lower value 0.981 | locus YBR279W, strain paf1, stronger effect = lower value 0.97 | locus YCL011C, strain gbp2, stronger effect = lower value 0.974 | locus YCL016C, strain dcc1, stronger effect = lower value 0.985 | locus YCL069W, strain vba3, stronger effect = lower value 0.963 | locus YCR088W, strain abp1, stronger effect = lower value 0.966 | locus YDL005C, strain med2, stronger effect = lower value 0.959 | locus YDL040C, strain nat1, stronger effect = lower value 0.964 | locus YDR001C, strain nth1, stronger effect = lower value 0.971 | locus YDR069C, strain doa4, stronger effect = lower value 0.95 | locus YDR137W, strain rgp1, stronger effect = lower value 0.976 | locus YDR159W, strain sac3, stronger effect = lower value 0.89 | locus YDR195W, strain ref2 0.976 | locus YDR297W, strain sur2, stronger effect = lower value 0.975 | locus YDR334W, strain swr1, stronger effect = lower value 0.929 | locus YDR335W, strain msn5, stronger effect = lower value 0.961 | locus YDR392W, strain spt3, stronger effect = lower value 0.886 | locus YEL003W, strain gim4, stronger effect = lower value 0.972 | locus YEL037C, strain rad23, stronger effect = lower value 0.964 | locus YEL061C, strain CIN8 (second series), stronger effect = lower value 0.96 | locus YER015W, strain faa2, stronger effect = lower value 0.978 | locus YER016W, strain bim1, stronger effect = lower value 0.988 | locus YER111C, strain swi4, stronger effect = lower value 0.988 | locus YER155C, strain BEM2 (second series), stronger effect = lower value 0.958 | locus YFR010W, strain ubp6, stronger effect = lower value 0.948 | locus YGL167C, strain pmr1, stronger effect = lower value 0.939 | locus YGL173C, strain kem1, stronger effect = lower value 0.966 | locus YGL227W, strain vid30, stronger effect = lower value 0.974 | locus YGL240W, strain doc1, stronger effect = lower value 0.953 | locus YGL253W, strain hxk2, stronger effect = lower value 0.952 | locus YHR013C, strain ard1, stronger effect = lower value 0.954 | locus YHR027C, strain rpn1, stronger effect = lower value 0.967 | [2] 1.01 | [3] 1.02 | locus YHR142W, strain chs7, stronger effect = lower value 0.981 | locus YJL092W, strain hpr5, stronger effect = lower value 0.971 | locus YJL095W, strain BCK1 (second series), stronger effect = lower value 0.978 | [4] 1.02 | locus YJL115W, strain asf1, stronger effect = lower value 0.948 | locus YJL129C, strain trk1, stronger effect = lower value 0.981 | locus YJL154C, strain vps35, stronger effect = lower value 0.96 | locus YJL164C, strain tpk1, stronger effect = lower value 0.971 | locus YJL166W, strain qcr8, stronger effect = lower value 0.95 | [5] 0.925 | locus YKL160W, strain elf1, stronger effect = lower value 0.989 | locus YKR026C, strain gcn3, stronger effect = lower value 0.942 | locus YKR091W, strain srl3, stronger effect = lower value 0.96 | locus YLL001W, strain dnm1, stronger effect = lower value 0.954 | locus YLL026W, stronger effect = lower value 0.985 | locus YLL041C, strain sdh2, stronger effect = lower value 0.964 | locus YLR027C, strain aat2, stronger effect = lower value 0.98 | [6] 0.997 | locus YLR221C, strain rsa3, stronger effect = lower value 0.956 | locus YLR258W, strain gsy2, stronger effect = lower value 0.966 | locus YLR262C, strain YPT6 (second series), stronger effect = lower value 0.943 | locus YLR320W, strain mms22, stronger effect = lower value 0.937 | locus YLR342W, strain FKS1, stronger effect = lower value 0.981 | locus YLR357W, strain rsc2, stronger effect = lower value 0.888 | locus YLR370C, strain arc18, stronger effect = lower value 0.955 | locus YLR384C, strain iki3, stronger effect = lower value 0.971 | locus YML120C, strain ndi1, stronger effect = lower value 0.964 | locus YMR058W, strain fet3, stronger effect = lower value 0.981 | locus YMR125W, strain sto1, stronger effect = lower value 0.918 | locus YMR129W, stronger effect = lower value 0.961 | locus YMR205C, strain PFK2, stronger effect = lower value 0.955 | locus YMR231W, strain pep5, stronger effect = lower value 0.967 | locus YNL071W, strain lat1, stronger effect = lower value 0.958 | [7] 0.942 | locus YNL209W, strain ssb2, stronger effect = lower value 0.955 | locus YNL248C, strain rpa49, stronger effect = lower value 0.925 | locus YNL322C, strain KRE1 (second series), stronger effect = lower value 0.966 | locus YNR049C, strain mso1, stronger effect = lower value 0.948 | locus YOR001W, strain rrp6, stronger effect = lower value 0.938 | locus YOR070C, strain gyp1, stronger effect = lower value 0.98 | locus YOR080W, strain dia2, stronger effect = lower value 0.942 | locus YOR083W, strain WHI5, stronger effect = lower value 0.946 | locus YOR106W, strain vam3, stronger effect = lower value 0.983 | [8] 1 | locus YOR265W, strain rbl2, stronger effect = lower value 0.978 | locus YOR270C, strain vph1, stronger effect = lower value 0.931 | locus YOR290C, strain snf2, stronger effect = lower value 0.989 | locus YPL051W, strain arl3, stronger effect = lower value 0.989 | locus YPL078C, strain atp4, stronger effect = lower value 0.991 | locus YPL106C, strain sse1, stronger effect = lower value 0.956 | locus YPL240C, strain hsp82, stronger effect = lower value 0.976 | [9] 1.01
